This is one part of a sample in which hits are shown more often than they occur.
Shiga toxin inh: inhibitors of Shiga toxin in Vero cells. hit rate 9.2% among 290,000. Vero cells, Shiga toxin protein synthesis inhibition reporter. AID 2315. inhibition, % at 38.7 µM; in the data active means inhibition mostly above about 28%, no sharp cut-off; inactive means mostly below about 43%; further: 0% is about no effect
NS1 inh: blocks influenza NS1 protein function; Potency, µM (titrated, usually from 46.1 µM), without a hit: at the highest dose activity, positive = more growth; hit rate 0.4% among 270,000; calls by dose curve; further: potency means the concentration at half of the fitted maximal effect; actives are rising curves; nearly all actives have a fitted effect of over 50% in size
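Recovery from NS1-induced slow growth read by OD600 in budding yeast switched to galactose assay medium (pH 6.0, -URA) at 1:100 dilution. Compound 23 nl per well; the matching strain lacking NS1 serves as control.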
SARS PLpro yeast: SARS-CoV PLP inhibition in yeast. Potency, µM (doses to about 32.9 µM), without a hit: top-dose activity, positive = growth rescue, most hits filed as activators. hit rate 0.19% among 330,000. S. cerevisiae expressing SARS-CoV PLpro, growth rescue; calls by dose curve; further: potency means the concentration at half of the fitted maximal effect; 0% is about no effect; nearly all actives have a fitted effect of over 55% in size
TbPYK inhibitor: blocks Trypanosoma brucei pyruvate kinase | hit rate 0.12% among 410,000 | TbPYK enzyme, Kinase-Glo Plus ATP luminescence, 45 min | Potency, µM (highest dose often 76.8 µM), for the others: at the highest dose activity, negative = inhibition, hits mostly inhibitors | Q57TT1; further: potency means the concentration at half of the fitted maximal effect; on the % scale 0 is the no-effect control and ±100 the full control effect; nearly all actives have a fitted effect of over 50% in size
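Enzyme and substrate buffer are dispensed first and compound is pin-transferred. ADP at 130 uM final then starts the reaction, which runs 45 min at room temperature. Detection reagent is added for 10 min before luminescence is imaged.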
LmPK inh: blocks Leishmania mexicana pyruvate kinase activity; purified LmPK, Kinase-Glo ATP luminescence, 1 h; Potency, µM (series often up to 57.5 µM), inactives show top-dose activity change, negative = inhibition, most hits filed as inhibitors; hit rate 0.37% among 290,000; further: potency means the concentration at half of the fitted maximal effect; on the % scale 0 is the no-effect control and ±100 the full control effect
Target sequence (Q27686 whole entry, looked up): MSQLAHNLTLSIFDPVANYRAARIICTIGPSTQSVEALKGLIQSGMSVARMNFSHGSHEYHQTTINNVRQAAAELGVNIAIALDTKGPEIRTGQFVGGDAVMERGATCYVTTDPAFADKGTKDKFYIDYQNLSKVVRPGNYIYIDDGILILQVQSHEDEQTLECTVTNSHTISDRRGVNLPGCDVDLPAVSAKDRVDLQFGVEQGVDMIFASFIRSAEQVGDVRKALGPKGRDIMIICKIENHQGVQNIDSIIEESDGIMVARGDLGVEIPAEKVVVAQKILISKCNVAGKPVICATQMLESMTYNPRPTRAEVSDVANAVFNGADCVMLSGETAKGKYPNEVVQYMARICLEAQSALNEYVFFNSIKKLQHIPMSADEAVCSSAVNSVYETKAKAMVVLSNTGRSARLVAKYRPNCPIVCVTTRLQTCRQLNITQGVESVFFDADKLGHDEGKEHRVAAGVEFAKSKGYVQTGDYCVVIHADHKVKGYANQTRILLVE
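0.1 nM LmPK, 0.5 mM PEP, 0.1 mM ADP; 50 mM imidazole pH 7.2, 7 mM MgCl2, 50 mM KCl; 1 h RT. Kinase-Glo luminescence readout, normalized to no-enzyme (full inhibition) and uninhibited wells.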
Cycloheximide cs: counter-screen hit for Shiga toxin inhibitors, cycloheximide. hit rate 12% among 300,000. max response, %. cell reporter, cycloheximide protein synthesis inhibition counterscreen; in the data active means max response mostly above about 13%, no sharp cut-off; inactive means mostly below about 14%; further: read at 38.3 µM for the half of the compounds with a filed dose; 0% is about no effect
Starred values were filed as active, the others as inactive; ? = inconclusive; . = not tested or not shown; [ ] = another dose, or the depositor's remark. Unless noted, the call rests on the fitted dose curve; in most records, active means well fitted curve in the direction sought with a large enough effect; inconclusive means small, poorly fitted or top-dose-only effect, or another doubt; inactive means no such curve, though single readings can be large; an effect the other way counts as inactive or inconclusive.

SMILES | Shiga toxin inh | NS1 inh | SARS PLpro yeast | TbPYK inhibitor | LmPK inh | Cycloheximide cs
CC1(C)CC(c2nc(-c3ccc([N+](=O)[O-])cc3)cs2)CCO1 (centres undefined) | 42.7 | . | -3.1% | -2.2% | 5.7% | 17.0*
CC(N)=Nc1ccc([N+](=O)[O-])cc1 | -6.0 | 12.0% | -6.4% | 8.3% | -3.2% | -2.3
CCOC(=O)c1ccc(N2C(=O)C=CC2=O)cc1 | -11.8 | -138.3% | -27.2% | 31.6µM* | -12.2% | 6.6
COc1ccc(S(=O)(=O)N2CC=C(c3ccccc3)CC2)cc1OC | . | . | . | -0.5% | . | .
Cc1ccc(O)c(/C=N/NC(=O)C2=NNC(c3ccccc3)(c3ccccc3)C2)c1 | 21.0 | 18.1% | 6.31µM* | . | 1.6% | 0.7
Cc1ccc2nc(NC(=O)CCCc3nc4ccccc4s3)sc2c1 | 116.7 | 7.6% | -1.5% | -13.8% | 7.5% | 41.8*
Cc1ccc(NC(=O)C2CCN(C(=O)[C@@H]3Cc4ccccc4CN3)CC2)cc1 | 63.1* | -2.9% | -0.7% | -1.6% | 4.8% | 24.4*
COc1ccc(C(=O)NC2CC2)cc1OC1CCN(Cc2ccc(F)c(F)c2)CC1 | -1.8 | -0.9% | 3.1% | -0.3% | -9.5% | -17.6
O=C(CSc1cn(CC(=O)N2CCCCCC2)c2ccccc12)NCC1CCCO1 (centres undefined) | 28.3 | . | -6.5% | -5.5% | 9.0% | 10.1
COc1ccc(-c2cn(-c3ccc(C)c(C)c3)c(=S)[nH]2)cc1OC | 66.8 | 10.1% | -0.6% | -30.6% | 6.2% | 11.4
CCc1sc(C(=O)NCc2ccco2)cc1C | 63.7* | -3.4% | -11.0% | -11.5% | 1.8% | 13.3
Cc1cccc2sc(NC(=O)CN(C)S(=O)(=O)c3cccs3)nc12 | 45.2* | -71.8% | -22.9% | -1.4% | 1.5% | 14.7
COCCN(Cc1cccs1)S(=O)(=O)c1ccc(-c2ccc(=O)[nH]n2)s1 | -1.1 | 6.3% | 1.9% | -8.5% | -9.0% | -7.5
COc1ccc(NC(=O)CN2CCCCC2)c([N+](=O)[O-])c1 | 55.7* | -1.4% | -9.5% | 5.8% | 1.7% | 30.4*
Cc1ccc(-c2cc(C(=O)Nc3cc(C)on3)no2)cc1 | 25.6 | 3.1% | 0.2% | 3.7% | 8.5% | -2.2
CSc1ccc(CNCC(O)c2ccccc2)cc1 (centres undefined) | 16.3 | -3.1% | 0.8% | -5.1% | 0.9% | 22.1*
O=C1CC[C@@H](C(=O)N[C@@H](Cc2cnc[nH]2)C(=O)N[C@@H](Cc2c[nH]c3ccccc23)C(=O)N[C@@H](CO)C(=O)N[C@@H](Cc2ccc(O)cc2)C(=O)O)N1 | -1.7 | . | . | . | . | 19.8
Cc1ccc(-c2csc(NC(=O)CN3CCOCC3)n2)cc1C | 24.3 | -1.9% | 0.6% | 0.6% | -2.2% | 21.4*
CC1(C)CC(C(CCN(Cc2ccccc2)C(=O)c2ccco2)c2ccc(F)cc2)CCO1 (centres undefined) | -7.9 | -0.2% | -32.7% | -8.4% | 0.1% | 14.8
COc1cccc(NC(=O)c2nc3ncccn3n2)c1 | 65.2* | -3.2% | . | -2.0% | -6.7% | 48.4*
O=c1c2ccccc2nc(N/N=C/c2ccc(O)cc2)n1O | 21.3 | -9.4% | -1.3% | 3.0% | ? | 2.6
CC(=O)c1ccc(NCC2COc3ccccc3O2)c([N+](=O)[O-])c1 (centres undefined) | 56.7* | . | -4.0% | -4.0% | 0.7% | 30.6*
O=C(NCc1ccc2c(c1)OCO2)c1nc(S(=O)(=O)Cc2ccccc2)ncc1Cl | 32.4 | -7.6% | -2.3% | 5.3% | -2.5% | 27.1*
N#C/C(=C/c1ccccc1)c1nn(CCO)c(N)c1C#N | 26.6* | -5.6% | -5.3% | -1.1% | -2.0% | 27.1*
Cc1ccc(Cn2c(C(C)Nc3nc(C)cs3)nc3cc(Cl)c(Cl)cc32)cc1 (centres undefined) | . | . | . | -1.2% | . | .
SMILES | Shiga toxin inh | NS1 inh | SARS PLpro yeast | TbPYK inhibitor | LmPK inh | Cycloheximide cs
CCOc1ccc(-c2nnn(CC(=O)NCc3ccco3)n2)cc1OCC | -1.3 | 16.4% | 13.9% | -5.1% | -0.7% | -2.2
CCc1ccc2oc(C(=O)Nc3cc(Cl)ccc3OC)cc(=O)c2c1 | . | . | . | 1.5% | . | .
Cc1ccc2c(CN3CCN(Cc4ccccc4Cl)CC3)cc(=O)oc2c1 | . | . | . | -0.2% | . | .
CN(CC(=O)N1CCCCCC1)S(=O)(=O)c1ccc(Br)s1 | 80.4* | -4.0% | . | -1.1% | 1.0% | 32.6*
CCCN(CCC)CCNC(=O)CCC(=O)Nc1ccc2nc(N3CCOCC3)cc(C)c2c1 | 75.4* | 1.8% | 3.6% | 8.8% | -4.1% | 39.9*
COCc1cc(=O)n2[nH]c(-c3ccc(C)cc3)cc2n1 | 71.7* | 6.6% | -7.0% | 4.7% | -3.5% | 37.2*
Cc1cccc2cc3c(N)c(C(=O)Nc4ccc(N5CCOCC5)cc4)sc3nc12 | 6.3 | 0.6% | -8.7% | -6.8% | -0.3% | 0.7
COc1cc(C(=O)N/N=C/c2ccccn2)cc(OC)c1OC | -13.3 | . | 2.4% | -7.5% | -0.7% | -2.0
O=C(Nc1ccc(-n2ccc(C(F)(F)F)n2)cc1)c1cccs1 | 116.9* | -46.3% | -3.2% | -3.8% | -0.1% | 44.5*
CCc1ccc(/C=C2\SC(=S)N(CCCC(=O)N(CCO)c3ccccc3)C2=O)cc1 | . | . | . | -4.7% | . | .
CCc1ccc(NC(=O)Nn2cnnc2)cc1 | 24.1 | -8.3% | 1.3% | -1.8% | 0.9% | 17.4*
CCc1ccc(CNCc2cccs2)cc1 | 54.7* | 0.4% | 0.3% | 1.2% | -4.8% | 28.9*
O=C(NC1CCCCCCC1)c1ccco1 | 43.0* | -36.9% | -12.4% | 0.8% | -6.3% | 18.0*
CC(NC(=O)C1CCN(S(=O)(=O)N2CCCCCC2)CC1)c1ccccc1 (centres undefined) | -6.8 | -7.1% | 2.9% | 0.7% | 0.7% | 16.5*
N#Cc1c(/N=C/c2ccc(-c3ccccc3C(=O)O)o2)sc2c1CCCC2 | 111.4* | -1.7% | 1.4% | -3.4% | -3.9% | 60.0*
COc1ccccc1N1Cc2ccc(OC)c(OC)c2C1=O | 19.6 | -5.2% | 0.7% | -5.8% | -1.3% | 6.9
O=C(CSc1nnc([C@@H]2CCCN2)o1)c1ccc(Cl)cc1 | 102.4* | -3.5% | -0.6% | -2.0% | -0.4% | 21.9*
Cc1ccc2nc(-c3ccsc3)c(NC3CCCC3)n2c1 | 51.0* | . | 0.1% | -0.7% | -0.2% | 29.4
CCCN(CCC)S(=O)(=O)c1cccc(-c2csc(C)n2)c1 | -6.6 | -1.5% | -3.2% | -0.8% | 1.7% | -0.7
Fc1ccc(-c2ccc(CNCc3ccccn3)o2)cc1 | . | -0.6% | -0.3% | 3.5% | -1.5% | 25.5*
CCOC(=O)CSc1nc2cc(OCC)ccc2cc1C#N | 88.3* | -3.5% | -0.4% | . | -6.8% | 65.2*
CCOCCCn1c(SCC(=O)Nc2ccccc2)nc2ccccc2c1=O | 3.4 | -32.0% | 0.1% | -3.3% | 1.9% | 2.0
O=C(Nc1cnn(Cc2ccc(F)cc2)c1)c1noc2c1CCCC2 | 152.5* | . | -4.9% | -5.2% | 5.6% | 44.9*
CC(C)c1ccc(/C=C/C(=O)Nc2nn[nH]n2)cc1 | 27.9 | . | 1.4% | . | -1.8% | 13.2*
O=C(CSc1ccc2nnc(CCNC(=O)c3ccccc3)n2n1)NCc1ccc(F)cc1 | 1.8 | 13.0% | 7.5% | 10.6% | 2.2% | -2.2
CCc1nnc(NC(=O)C2CCN(c3ncnc4sc(C)c(C)c34)CC2)s1 | . | . | 2.3% | -10.1% | . | .
O=C(CCN1C(=O)c2cccc3cccc(c23)C1=O)N1CCOCC1 | 94.3* | . | 1.0% | 0.3% | -9.0% | 26.1*
CC(C)c1ccc(NC(=O)c2ccc(NC(=O)CCS(=O)(=O)c3cccs3)cc2)cc1 | . | . | . | 0.3% | . | .
Cc1cc(N)n(-c2nc(-c3cccnc3)nc3ccccc23)n1 | 64.4* | 16.4% | 0.7% | -0.4% | 8.4% | 33.1*
